Inconclusive results are not listed. A call without a number means that no potency is given here. Calls of active or inactive are those of the source. Calls come from the whole dose curve; as a rule, active = well fitted curve in the direction sought with a large enough effect; inconclusive = small, poorly fitted or top-dose-only effect, or another doubt; inactive = no such curve, though single readings can be large; an effect the other way counts as inactive or inconclusive. Where a SMILES comes first, the peptide text is derived from it. Bridges are numbered along the chain shown (N, C = ends). [ ]: non-standard residue; d: D form. The star is where a group is joined. ξ: configuration not given here. d(aThr) = C[C@@H](O)[C@@H](N)C(=O)O; ξThr(3R) = C[C@@H](O)C(N)C(=O)O; X3 = CC[C@@H](C)CCCCC(=O)*; X2 = CC[C@H](C)CCCCC(=O)*; dDab = NCC[C@@H](N)C(=O)O; Dab = NCC[C@H](N)C(=O)O

Assay [1] can be described thus: qHTS assay to identify small molecule inhibitors of chordoma cells - UCH-2 (AID 1259356). Note: series mostly up to about 46 µM. Background: qHTS replaces the single test concentration by a dilution series.
Assay [2] in a line: P-glycoprotein substrates identified in KB-8-5-11 adenocarcinoma cell line, qHTS therapeutic library screen (AID 1346987). Note: nearly all actives have a fitted effect of over 65% in size. Note: potency is the fitted concentration of half-maximal effect. The following applies: outcome: dose series up to 44.5 µM unless noted. In a few lines:
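KB-8-5-11, a colchicine-selected P-gp-overexpressing KB-3-1 subline, was grown without colchicine for the assay. Cells were seeded at 500 cells/well, dosed in concentration-response and incubated 72 h at 37 degree C, 5% CO2. Viability was read by CellTiter-Glo luminescence.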

Take `NC(=O)[C@H]1O[C@@H](O)[C@H](O)[C@@H](O)[C@@H]1O`: the Potency result in assay [1] and in assay [2] was “inactive” in each case. With `CC(C)[C@@H](C)/C=C/[C@@H](C)[C@H]1CC[C@H]2/C(=C/C=C3\C[C@@H](O)CC[C@@H]3C)CCC[C@]12C`, the Potency result in assay [1] and in assay [2] was “inactive” each time. On to `CNC(=O)c1c(I)c(C(=O)NCC(=O)Nc2c(I)c(C(=O)O)c(I)c(C(=O)NCCO)c2I)c(I)c(N(C)C(C)=O)c1I`, for which the Potency result in assay [1] and in assay [2] was “inactive” each time. In the case of `OB(O)O`, the Potency entry in assay [1] and in assay [2] was “inactive” each time.

Regarding `CO[C@@]1(NC(=O)C2SC(=C(C(N)=O)C(=O)O)S2)C(=O)N2C(C(=O)O)=C(CSc3nnnn3C)CS[C@@H]21` (some centres undefined), the Potency result in assay [2] was “inactive”. As to `CC(C)CN(C[C@@H](O)[C@H](Cc1ccccc1)NC(=O)O[C@@H]1CCOC1)S(=O)(=O)c1ccc(N)cc1`, the Potency entry in assay [1] and in assay [2] was “inactive” throughout. As for `Cc1ccc(C(C)(C)c2ccc(C)cc2)cc1`, the Potency entry in assay [1] and in assay [2] was “inactive” each time. As to `CC[C@H](C)CCCCC(=O)N[C@@H](CCN)C(=O)N[C@H](C(=O)N[C@@H](CCN)C(=O)N[C@H]1CCNC(=O)[C@@H]([C@H](C)O)NC(=O)[C@H](CCN)NC(=O)[C@H](CCN)NC(=O)[C@H](CC(C)C)NC(=O)[C@@H](CC(C)C)NC(=O)[C@H](CCN)NC1=O)[C@@H](C)O` (X2-[Dab]T[Dab][Dab][Dab][dL]L[Dab][Dab][dT]; lactam 4-C), the Potency entry in assay [1] and in assay [2] was “inactive” throughout. Take `COc1cc2c(cc1OC)[C@@H](Cc1cc(OC)c(OC)c(OC)c1)[N+](C)(CCCOC(=O)CC/C=C/CCC(=O)OCCC[N+]1(C)CCc3cc(OC)c(OC)cc3[C@H]1Cc1cc(OC)c(OC)c(OC)c1)CC2` (some centres undefined): the Potency result in assay [1] and in assay [2] was “inactive” each time. As for `CO`, the Potency result in assay [1] and in assay [2] was “inactive” throughout. In the case of `CC[C@@H](C)[C@H](N)C(=O)O`, the Potency result in assay [1] and in assay [2] was “inactive” throughout. Regarding `CC[C@H](C)[C@@H]1NC(=O)[C@H](Cc2ccc(O)cc2)NC(=O)[C@@H](N)CSSC[C@@H](C(=O)N2CCC[C@H]2C(=O)N[C@@H](CC(C)C)C(=O)NCC(N)=O)NC(=O)[C@H](CC(N)=O)NC(=O)[C@H](CCC(N)=O)NC1=O`, the Potency result in assay [1] and in assay [2] was “inactive” each time. With `CCCCC(CC)COS(=O)(=O)O` (centres undefined), the Potency result in assay [1] and in assay [2] was “inactive” throughout. As for `CC[C@@H](C)CCCCC(=O)N[C@H](CCN)C(=O)N[C@@H](C(=O)N[C@H](CCN)C(=O)N[C@@H]1CCNC(=O)C([C@@H](C)O)NC(=O)[C@@H](CCN)NC(=O)[C@@H](CCN)NC(=O)[C@@H](CC(C)C)NC(=O)[C@@H](Cc2ccccc2)NC(=O)[C@@H](CCN)NC1=O)[C@@H](C)O` (stereo partly drawn) (X3-[dDab][d(aThr)][dDab][dDab][dDab][dF][dL][dDab][dDab][ξThr(3R)]; lactam 4-C), the Potency result in assay [1] and in assay [2] was “inactive” in each case.

As for `COc1cc2c(cc1OC)[C@@H](c1ccccc1)CN(C)CC2`, the Potency entry in assay [1] and in assay [2] was “inactive” in each case.

As for `O[C@@H]([C@H](O)[C@H](O)CBr)[C@H](O)CBr`, the Potency entry in assay [1] and in assay [2] was “inactive” in each case.

`O=C(O)Cc1cc(I)c(Oc2ccc(O)c(I)c2)c(I)c1`: in assay [2], the Potency entry was “inactive”. Same read-out and setting: in the case of `CNC(C)CCC=C(C)C` (centres undefined) it was “inactive”. `OC[C@H]1O[C@@H]2O[C@H]3[C@H](O)[C@@H](O)[C@@H](O[C@H]4[C@H](O)[C@@H](O)[C@@H](O[C@H]5[C@H](O)[C@@H](O)[C@@H](O[C@H]6[C@H](O)[C@@H](O)[C@@H](O[C@H]7[C@H](O)[C@@H](O)[C@@H](O[C@H]1[C@H](O)[C@H]2O)O[C@@H]7CO)O[C@@H]6CO)O[C@@H]5CO)O[C@@H]4CO)O[C@@H]3CO`: the Potency entry in assay [1] and in assay [2] was “inactive” each time. In the case of `CCC[C@@H]1C[C@@H](C(=O)N[C@@H]([C@H]2O[C@H](SC)[C@H](O)[C@@H](O)[C@H]2O)[C@H](C)Cl)N(C)C1`, the Potency result in assay [1] and in assay [2] was “inactive” in each case.

Regarding `C[C@]12CC[C@@H]3c4ccc(OC(=O)c5ccccc5)cc4CC[C@H]3[C@@H]1CC[C@@H]2O`, the Potency result in assay [1] was “inactive”. Further, the Potency in assay [2] is 4.61 µM (active).

With `CC(=O)Oc1cc(C(F)(F)F)ccc1C(=O)O`, the Potency entry in assay [1] and in assay [2] was “inactive” each time.

On to `COC(=O)[C@H]1[C@H]2C[C@@H]3c4[nH]c5cc(OC)ccc5c4CCN3C[C@H]2C[C@H](OC)[C@@H]1OC`, for which the Potency result in assay [1] is “inactive”. Turning to `CC12CCC(C[N+](C)(CCC[N+](C)(C)C)C1)C2(C)C` (centres undefined), the Potency result in assay [2] is “inactive”. Turning to `CCCCC/C=C\CCC(=O)N[C@H]1[C@H](Oc2c3cc4cc2Oc2ccc(cc2Cl)[C@@H](O[C@@H]2O[C@H](CO)[C@@H](O)[C@H](O)[C@H]2NC(C)=O)[C@@H]2NC(=O)[C@H](NC(=O)[C@@H]4NC(=O)[C@H]4NC(=O)[C@@H](Cc5ccc(c(Cl)c5)O3)NC(=O)[C@H](N)c3ccc(O)c(c3)Oc3cc(O)cc4c3)c3ccc(O)c(c3)-c3c(O[C@H]4O[C@H](CO)[C@@H](O)[C@H](O)[C@@H]4O)cc(O)cc3[C@@H](C(=O)O)NC2=O)O[C@H](CO)[C@@H](O)[C@@H]1O`, in assay [2], the Potency result was “inactive”.

These data come from PubChem BioAssay (NCATS).
